# According to PubChem BioAssay (NCI):
# This is part of a sample that, as a whole, favours compounds with a hit. Of some 83,000 tested, about 20% had one in any assay.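 Interpretation: 100, growth as untreated; towards 0, rising growth inhibition; 0, no net growth; 0 to -100, cell death. Compounds scoring below 10 were considered active.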 Unmarked numbers belong to inactive results. The source made the active and inactive calls.
# Key:
# Assay in all cases: NCI-60 one-dose screen, 48 h (100 = growth as untreated, 0 = no growth, -100 = all killed)
# Settings in all cases: 10 µM
# [1] = system: NCI-H23 lung
# [2] = system: NCI-H226 lung
# [3] = system: NCI-H322M lung
# [4] = system: HOP-62 NSCLC
# [5] = system: NCI-H460 lung
# [6] = system: HOP-92 NSCLC
# [7] = system: NCI-H522 lung
# [8] = system: 786-0 renal
# [9] = system: COLO 205 colon
Structure (SMILES),growth [1],growth [2],growth [3],growth [4],growth [5],growth [6],growth [7],growth [8],growth [9]
Nc1ccc(Sc2ccc3c4c2cccc4c(=O)n2c4ccccc4nc32)cc1,37.5%,40.6%,61.8%,51.2%,9.47% (active),28.7%,60%,37.3%,50.8%
C=CCNC(=S)NN,98.2%,106%,82.4%,81.2%,99%,84.6%,91.6%,98.4%,107%
COc1ccc(/C=C2\SC(=S)N(CCCN3CCOCC3)C2=O)c(OC)c1,98.9%,-99.3% (active),111%,125%,105%,87.1%,79.7%,106%,108%
CCOC(=O)C(CCC1=NC(C)(C)CC(C)O1)C(=O)OCC (stereo unspecified),77.7%,95.1%,137%,93.8%,51.5%,95.3%,62.5%,107%,92%
CCN(Cc1ccccc1)C1CCN(Cc2cc(Br)ccc2O)CC1,41.3%,63.4%,88.8%,58.1%,49.6%,5.9% (active),61%,62.7%,-20.6% (active)
CCCCCC(=O)N1c2ccccc2NC2=C(C(=O)CC(c3ccc(OC)c(OC)c3)C2)C1c1ccc(C(F)(F)F)cc1 (stereo unspecified),51.5%,64.8%,70.6%,54.8%,76.9%,66.4%,37.5%,65.8%,69.2%
N=C(N)c1ccc(-c2ccc(-c3ccccc3)s2)s1,54.6%,-19.8% (active),-86.2% (active),-83.9% (active),-70% (active),-37.8% (active),-69.4% (active),-36.7% (active),-96.3% (active)
Cc1[nH]nc2c(=S)[nH]c(=O)[nH]c12,103%,94.3%,103%,105%,105%,87.9%,98.7%,97.3%,109%
CC[C@@]1(C(N)=O)CC2C=CC1C2 (stereo partly specified),110%,102%,142%,111%,122%,97.2%,101%,98.9%,114%
